S2 tox = reduces viability in counter-screen for ATXN expression inhibitors. Potency, µM (series often up to 56.7 µM), most hits filed as cytotoxic. actives 0.49% (n = 400,000). S2 cells (HEK-293 line with an ATXN2-luciferase reporter) viability, CellTiter-Fluor protease fluorescence, 24 h; further: potency means the concentration at half of the fitted maximal effect; nearly all actives have a fitted effect of over 40% in size
SW480 rerep = induces DNA re-replication in SW480 colon adenocarcinoma cells; SW480 DNA re-replication, Hoechst DNA content imaging, 48 h; Potency, µM (titrated, usually from 46.1 µM), without a hit: at the top dose re-replication activation, most hits filed as activators; actives 1.8% (n = 340,000); AID 624297; further: potency means the concentration at half of the fitted maximal effect; % of control where 0% means no effect; nearly all actives have a fitted effect of over 55% in size
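First, 250 cells per well were seeded. Next, compound or vehicle (23 nL) was pinned in, plates sat 48 hr at 37 C. Finally Hoechst was added for 40 min before fluorescence scanning.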
PINK1 expr mod = modulators of PINK1 expression | Potency, µM (titrated, usually from 76.6 µM), for the others: top-dose activation (PINK1 increase), most hits filed as activators | PINK1 immunofluorescence, high-content cytometry, 24 h | AID 624263 | actives 0.2% (n = 410,000); active means well fitted activation curve with a large enough effect; inconclusive means small, poorly fitted or top-dose-only effect; cell line not stated here; further: potency means the concentration at half of the fitted maximal effect; % of control where 0% means no effect; nearly all actives have a fitted effect of over 65% in size
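Measures PINK1 amount and localization on or inside mitochondria by immunofluorescence. Stable cells get compounds at 5 concentrations for 24 hours before fixation and staining; CCCP controls included.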
ATXN2 expr inh = reduces ATXN2 reporter expression in HEK-293 cells; HEK-293 ATXN2-luciferase reporter, luminescence, 24 h; Potency, µM (series often up to 57 µM), inactives show top-dose activity change, negative = inhibition, actives largely listed as inhibitors; actives 0.72% (n = 360,000); AID 1745845; further: potency means the concentration at half of the fitted maximal effect; on the % scale 0 is the no-effect control and ±100 the full control effect; nearly all actives have a fitted effect of over 55% in size
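ATXN2-luciferase reporter cells (luciferase flanked by upstream and downstream ATXN2 gene portions) were treated 24 h at 37 °C with compounds at up to 57 uM. SteadyGlo luminescence gave expression; GF-AFC fluorescence gave viability.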
MCF10A rerep = inducers of DNA re-replication in MCF 10A breast cells; Potency, µM (highest dose often 46.1 µM), without a hit: at the top dose activity, positive = re-replication, most hits filed as activators; actives 2.9% (n = 350,000); MCF 10A DNA re-replication, Hoechst nuclear intensity, 48 h; further: potency means the concentration at half of the fitted maximal effect; % of control where 0% means no effect; nearly all actives have a fitted effect of over 50% in size
IL1B secr inh = inflammasome signaling inhibition, IL-1 beta readout; activity change, % at 57.5 µM; actives 4.7% (n = 360,000); THP-1 LPS/ATP IL-1B secretion, AlphaLISA, 16 h; active compounds read low; AID 743279; in the data active means activity change below about -50%; inconclusive means mostly about -30% to -49%; further: on the % scale 0 is the no-effect control and ±100 the full control effect
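Secreted IL-1B measured by AlphaLISA bead assay after 16 h compound exposure of THP-1 cells; compounds (final up to 57.5 uM) added 1 h before LPS (250 ng/mL) and ATP (1.25 mM) stimulation; lower signal means less secretion.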
The depositor's hits bear a star; i = inactive; ? = inconclusive; . = no result given; [ ] = dose if it differs, or a comment. Only some compounds are listed: those with a hit (about 7.1% of all), similar ones and a draw of the others. Unless noted, the call rests on the fitted dose curve; in most records, active means well fitted curve in the direction sought with a large enough effect; inconclusive means small, poorly fitted or top-dose-only effect, or another doubt; inactive means no such curve, though single readings can be large; an effect the other way counts as inactive or inconclusive.

SMILES	S2 tox	SW480 rerep	PINK1 expr mod	ATXN2 expr inh	MCF10A rerep	IL1B secr inh
COc1ccc(-n2cc(CN[C@H]3CCCCNC3=O)c(-c3cccc(F)c3)n2)cc1	i	-3.6%	0.9%	-4.3%	-5.5%	?
CCCOC(=O)C[N+](C)(C)CCOC1CC2CCC1(C)C2(C)C (centres undefined)	i	-0.9%	0.8%	-2.2%	-22.5%	-28.4
COC1=CC(=O)C(OC)=C(OC)C1=O	25.1µM*	19.0%	?	?	?	-102.1*
OC(c1ccccc1)(c1ccccc1)C1CCN(CCCOc2ccc(F)cc2)CC1	?	.	0.2%	?	.	-53.1*
COc1ccc(CCC(=O)Nc2c(-c3ccc(N(C)C)cc3)[nH][nH]c2=O)cc1	?	.	-1.4%	20µM*	.	-23.3
COc1ccc(/C=C/c2c(-c3ccc(OC)cc3)sc3ccc(N4CCOCC4)cc23)cc1	i	0.9%	-0.2%	1.7%	8.2µM*	-4.2
COc1cc(NC(=O)Cn2c(=O)oc3cc(S(=O)(=O)N4CCCCCC4)ccc32)cc(OC)c1	.	.	1.1%	.	.	.
O=C(C[n+]1cccc(CNC(=O)c2ccc(OC(F)F)cc2)c1)c1ccccc1	i	10.8%	-2.3%	-9.5%[11.3 µM]	-3.3%	-90.9*
Cc1ccc(C(=O)COC(=O)c2ccc3c(c2)C(=O)N(c2cccc4ncccc24)C3=O)cc1	i	-3.0%	0.2%	?	?	13.7
C=C1C(=O)C23CCC4C(C)(C(=O)OC)CCCC4(C)C2CCC1(O)C3 (centres undefined)	5.32µM*	1.16µM*	-6.9%	?	2.31µM*	-103.5*
O=C(CN1CCCC1)Nc1ccc2c(c1)CCC2	i	3.8%	-1.1%	15.4%	18.2%	2.2
CC(C)C1CC(CCN)(Cc2ccccc2)CCO1 (centres undefined)	i	?	-0.2%	-23.6%	?	-51.8*
N#C/C(=C/c1ccc(O)c(O)c1)C(=O)NCc1ccc(Cl)cc1	i	?	-1.2%	0.0%	6.3%	-6.4
Cc1cc(C(=O)COC(=O)C(C)NC(N)=O)c(C)n1Cc1ccco1 (centres undefined)	i	24.8%	-1.7%	27.7%	-42.7%	-102.9*
CCCCC12CN3CC(C)(CN(C1)C3c1ccc(OCc3ccccc3)cc1)C2=O (centres undefined)	i	.	0.6%	13.6%	.	.
Cc1ccc2ccccc2[n+]1CCCS(=O)(=O)[O-]	i	-0.7%	-2.8%	0.2%	5.7%	0.0
COc1ccc(NC(=O)c2c(C)oc3ccc(O)c(CN4CCC(C)CC4)c23)cc1Cl	14.1µM*	.	2.6%	-19.4%	.	.
COc1ccc(C(=O)NC(c2ccc(Cl)cc2)c2cc(Cl)c3cccnc3c2O)cc1 (centres undefined)	i	.	1.2%	-4.7%	.	.
Cc1ccc(S(=O)(=O)N2CCN(c3nc(-c4ccncc4)nc4ccccc34)CC2)cc1	.	.	1.5%	.	.	.
Cn1ncc2c(Nc3ccc4ccccc4c3)ncnc21	i	16.4µM*	.	111.9%	?	-17.5
CC(=O)c1[nH]c(C)c(C(=O)NCc2ccc(Cl)cc2)c1C	.	.	1.3%	.	.	.
CC1Cc2ccccc2N1C(=O)C(C)n1cc(C(F)(F)F)cc(Cl)c1=O (centres undefined)	i	-5.3%	1.9%	-12.4%	-0.1%	9.3
CC(C)Cn1nc(NC(=O)c2ccco2)c2cc3ccccc3nc21	i	16.4µM*	0.8%	0.4%	?	39.7
O=S(=O)(Nc1ccc(-c2nc3cccnc3s2)cc1)c1cccs1	?	4.9%	6.1%	16.7%	6.51µM*	-8.7
CN(C)c1ccc(NC(=O)Cn2c(SCc3ccc(F)cc3)nc3cccnc32)cc1	.	.	5.5%	.	.	.
SMILES	S2 tox	SW480 rerep	PINK1 expr mod	ATXN2 expr inh	MCF10A rerep	IL1B secr inh
CC(=O)Nc1ccc(NC(=O)COc2cc(O)c3c(c2)OC(C)(C)CC3=O)cc1	i	-11.4%	0.7%	25.0%	6.4%	-11.4
CCC(C)Nc1nc(-c2c[nH]c3ccccc23)cs1 (centres undefined)	?	?	?	-11.0%	?	-81.8*
CCCN(C(=O)COc1ccc(C(C)=O)cc1OC)C1CCS(=O)(=O)C1 (centres undefined)	i	-11.6%	1.4%	11.6%	-1.2%	13.7
COC(=O)c1c(NC(C)=O)c2c3c(sc2n1Cc1cc(C)ccc1C)CCCC3	i	.	2.6%	-31.7%	.	.
C/C(=N\NC(=O)C1COc2ccccc2O1)c1ccc(C)o1 (centres undefined)	i	-0.4%	-4.7%	-12.2%	3.3%	17.0
Cc1cccc(CCN(C(=O)c2snc(C(N)=O)c2N)C(C(=O)NCC2CCCO2)c2ccc(F)cc2)c1 (centres undefined)	i	?	1.2%	0.5%	?	-51.6*
C=CC[C@H]1Cc2c(cccc2[N+](=O)[O-])[C@H](CC=C)N1	i	?	0.8%	8.4%	2.2%	-13.8
CCC(/C=C1\Sc2ccc(OC)cc2N1CCO)=C\c1sc2ccc(OC)cc2[n+]1CCO	.	-0.2%	14.1µM*	?	?	-113.2*
O=C(CSc1ccc(Cl)cc1)N1CCN(c2c(Cl)cccc2[N+](=O)[O-])CC1	i	0.2%	-1.3%	20.0%	24.7%	-14.4
COc1cc(=O)n2c(c1C(=O)N(C)Cc1nonc1C)CCN(C(=O)c1cc(C)ccc1C)CC2	i	.	0.5%	.	.	.
CCOC(=O)c1c(-c2ccccc2)oc2ccc(O)c(CN3CCCC3)c12	.	-0.8%	.	.	-1.4%	-60.0*
COC(=O)C1C(C(=O)OC)C1(c1ccccc1)c1ccccc1 (centres undefined)	i	3.5%	5.3%	-9.5%	-0.2%	-6.2
CC(C)(C)c1ccccc1OCCCCCn1ccnc1	i	2.3%	?	-33.0%	-1.6%	-98.0*
O=C(N/N=C\C=C\c1ccc([N+](=O)[O-])o1)c1cccs1	i	11.6µM*	-0.2%	-19.6%	8.2µM*	?
O=C(NC(=S)Nc1ccc(Cc2ccncc2)cc1)c1ccccc1F	i	-1.7%	1.0%	-21.6%	?	-74.1*
CCN(CC)C(=N)/C(C#N)=N/Nc1ccc(C)cc1	?	-10.3%	1.5%	46.5%	?	-54.1*
CCc1sc(C(=O)Nc2ccc3c(c2)OCO3)cc1C	i	14.3%	-0.3%	69.7%	15.0%	-80.3*
CN(C)CCCN(C(=O)CCc1ccccc1)c1nc2ccc(Br)cc2s1	?	-0.1%	-1.9%	25.1µM*	?	-102.1*
